Results on 105 molecules are retold here after PubChem BioAssay AID2546 (National Center for Advancing Translational Sciences (NCATS), 2010).

About 11,000 (3.5%) of roughly 310,000 compounds were called active. A call without a number means that no potency is given here. Roughly 8% stayed inconclusive and do not appear here. This excerpt belongs to a sample that is enriched for actives. Unmarked numbers belong to inactive results. The call rests on the fitted dose curve; in most records, active means well fitted inhibition curve with a large enough effect; inconclusive means small, poorly fitted or top-dose-only effect, or effect the other way; inactive means flat fitted curve, though single readings scatter.
Potency means the concentration at half of the fitted maximal effect.

The nature of the test: VP16 counterscreen qHTS for inhibitors of ROR gamma transcriptional activity.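 Further: Gal4-VP16 expression switched on by copper sulfate through the metallothionein promoter; nearly all actives have a fitted effect of over 50% in size.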 The following applies: Drosophila S2 Gal4-VP16 UAS-luciferase, luminescence, 20 h; series mostly up to 53.6 µM.
On to `CC(=O)c1ccc(S(=O)(=O)N(C)CCCC(=O)N(C)Cc2ccccc2F)cc1`, for which the Potency entry is “inactive”.

As for `COc1cccc(CNc2ncc(-c3ccccc3)n2C)c1`, the Potency result was “inactive”. On the same count and under the same terms, the result for `COc1ccc(CN2CC(C(=O)NC3CCCCC3)CC2=O)cc1` (stereo not given) reads “inactive”; that for `CC1=C(C(=O)OCC2CCCCC2)C(c2ccc(F)cc2)NC(=O)N1` (stereo not given), “inactive”. Still for that read-out and setting: the result for `COc1cccc(-c2cc(C(=O)N/N=C/c3ccc(OC)c(COC(C)=O)c3)c3ccccc3n2)c1` reads “inactive”.

As for `CC1(C)Cc2c(sc(NC(=O)C(=O)N3CCOCC3)c2C#N)CO1`, the Potency entry was “inactive”. Regarding `COc1ccc(NC(=S)NCC2CCN(c3ccc(OC)cc3)C2)cc1` (stereo not given), the Potency was 4.47 µM (active). Regarding `Cc1cccc(N=C2NN=C(c3c[nH]c4ccccc34)CS2)c1`, the Potency is 7.94 µM (active). The same measure, in the same setting: the entry for `CCc1cccc(CC)c1NC(=S)Nc1ccc2cn[nH]c2c1` is “inactive”. In the case of `Cc1ccc(NS(=O)(=O)c2ccc(C)c(NC(=O)COc3ccc4ccccc4c3)c2)c(C)c1`, the Potency entry was “inactive”. Consider `COc1ccc(/C=N/NC(=O)c2cccc(C(F)(F)F)c2)cc1`, for which the activity, negative = inhibition is 6.66% [at 10 µM]. For `O=C(C1CC(=O)N(C2CCCCC2)C1)N1CCN(c2ccccc2)CC1` (stereo not given), the Potency entry is “inactive”. In the case of `Cc1ccc(O)c(NC(=O)c2cc(-c3ccco3)on2)c1`, the Potency entry is “inactive”. With `O=C(Oc1cccc(C(=S)N2CCOCC2)c1)c1cccc(Cl)c1`, the Potency result was “inactive”. As for `COc1ccc(N)c(OC)c1`, the Potency result is “inactive”. With `Cc1nc2nc(SCC(=O)Nc3cccc(F)c3)[nH]c2cc1Br`, the Potency result is “inactive”.

On to `COc1ccc2[nH]c3nc(SCC(=O)NC4CC4)nnc3c2c1`, for which the Potency result was “inactive”. Consider `O=C(NCCc1ccccc1)C1CC1`, for which the Potency entry was “inactive”. Consider `Clc1ccccc1-c1cc(NCCN2CCOCC2)ncn1`, for which the Potency entry is “inactive”.

As to `COc1ccc(C(C[N+](=O)[O-])n2nc(C)cc2C)cc1` (stereo not given), the Potency was 10 µM (active). On the same count and under the same terms, the entry for `COc1cccc(NC(=S)NCc2ccccn2)c1` is “inactive”. As to `CSc1ncc(C(=O)NCCCc2ccccc2)c(C)n1`, the Potency entry was “inactive”. In the case of `Fc1ccccc1/C=N/n1c(-c2cccnc2)n[nH]c1=S`, the Potency entry was “inactive”. Regarding `COc1ccccc1CC(=O)NCCc1c[nH]c2ccccc12`, the Potency result is “inactive”. As to `Cc1cccc(NC(=O)C(C)SCc2ccccc2)c1` (stereo not given), the Potency result is “inactive”. Still for that read-out and setting: the figure for `COCCN(C(=O)CCC(=O)Nc1nccs1)C(C(=O)NCCC(C)C)c1ccc(F)cc1` (stereo not given) is 3.55 µM (active); for `COc1ccc(OC)c(NC(=O)CN(C)CCOc2ccc(Br)cc2)c1` it is “inactive”. For the molecule `N#Cc1ccc(C2N=C(c3ccccc3)NO2)cc1` (stereo not given), the Potency result is “inactive”.

As to `Cc1nc2sccn2c(=O)c1S(=O)(=O)NCCc1ccccc1`, the Potency entry is “inactive”. For `CC1CCN(S(=O)(=O)c2ccc3[nH]c(=O)ccc3c2)CC1`, the Potency entry was “inactive”. `CCOC(=O)c1ccccc1NC(=O)CSc1nc2ccccc2c(=O)[nH]1`: the Potency entry was “inactive”. Regarding `Cc1cc(C(=O)Cn2cnc3cc([N+](=O)[O-])ccc3c2=O)c(C)n1CC1CCCO1` (stereo not given), the Potency result was “inactive”. On the same count and under the same terms, the entry for `O=C(O)c1ccc(NC(=O)c2cn(-c3ccccc3)nc2-c2ccc(Cl)cc2)cc1` is “inactive”; for `O=c1[nH]cccc1-c1nc2ccccc2n1Cc1ccc(Cl)cc1` it is “inactive”. Still for that read-out and setting: the entry for `C=CCN1C(=O)C(Cc2cccc(Cl)c2)S/C1=N/N=C/c1ccco1` (stereo not given) is “inactive”; for `CCC(O)CNc1nc(-n2nc(C)cc2C)nc2sc3c(c12)CC(C)(C)OC3` (stereo not given) it is 3.98 µM (active); for `O=C(NCc1ccc(Cl)cc1)NCc1ccc(Cl)cc1` it is “inactive”. Take `Cc1cc(C)n(CC(O)COc2ccc(C(C)(C)C)cc2)n1` (stereo not given): the Potency entry was “inactive”. On the same count and under the same terms, the entry for `COc1cc(/C=C/CO)cc(OC)c1O[C@@H]1O[C@H](CO)[C@@H](O)[C@H](O)[C@H]1O` is “inactive”; for `CN(C)/C=C1\C=C(c2ccccc2)OC1=O` it is 35.5 µM (active).

For the molecule `NC(=O)c1oc2ccccc2c1NC(=O)Cc1ccccc1`, the Potency result was “inactive”.

For the molecule `CCC(C(=O)NCc1cccnc1)n1nc(C)c2sc3ccccc3c2c1=O` (stereo not given), the Potency result was “inactive”. With `Cc1ccccc1N/C(SCc1ccc(Cl)cc1)=C(/C#N)C(N)=O`, the Potency result was “inactive”. `CCOc1cc(-c2noc(CCCC(=O)NC3CCCCC3)n2)ccc1OC`: the Potency result was “inactive”. Turning to `COc1ccc(-c2cc(C(=O)N3CCN(c4ccc(F)cc4)CC3)no2)cc1`, the Potency entry was “inactive”. As for `CC(C)C(=O)Nc1c2c(nn1-c1ccccc1)CSC2`, the Potency entry was “inactive”. As to `COc1ccccc1CN1CCNC(=O)C1CC(=O)N(C)CC1CCOCC1` (stereo not given), the Potency result is “inactive”. Same read-out and setting: the figure for `O=C(Nc1ccn(Cc2ccccc2)n1)c1n[nH]c([N+](=O)[O-])c1Cl` is 11.2 µM (active); for `COC(=O)c1sccc1NC(=O)COc1ccc(Cl)cc1` it is “inactive”. As to `N#C/C(C(=S)Nc1ccccc1)=C1/NN=C(N2CCOCC2)N1c1ccccc1`, the Potency was 4.47 µM (active). Regarding `CCC(=O)Nc1nc2ccccc2n1Cc1ccccc1C`, the Potency result is “inactive”.

As for `CCOC(=O)N/N=C/c1cn(Cc2ccccc2Cl)c2ccccc12`, the Potency result is “inactive”. Regarding `COc1ccccc1C(=O)N/C(=C/c1ccco1)C(=O)Nc1ccc(C(=O)O)cc1`, the Potency entry was “inactive”. Still for that read-out and setting: the figure for `Cc1ccc(NC(=O)C(C)c2cccc(C(=O)c3ccccc3)c2)cc1` (stereo not given) is 7.08 µM (active); for `COc1ccccc1NC(=S)N1CCN(C(c2ccccc2)c2ccccc2)CC1` it is 20 µM (active); for `Cc1[nH]c2ccccc2c1C(=O)CN1CC(C)CC(C)C1` (stereo not given) it is “inactive”. As for `O=C(CCC1CCCN(C(=O)c2ccc(F)c(F)c2)C1)N1CCN(c2ccccn2)CC1` (stereo not given), the Potency entry is “inactive”. Take `C/C(=N\OCC(=O)O)c1ccc(Cl)cc1`: the Potency result is “inactive”. Take `Cc1cccc(NC(=O)c2sc3nc(N4CCOCC4)c4c(c3c2N)CCCC4)c1`: the Potency entry was “inactive”. Consider `O=C(NC(=S)N1CCN(Cc2ccccc2)CC1)c1ccccc1`, for which the Potency was 3.55 µM (active).

With `O=C(Cc1ccccc1)NCc1ccc(F)cc1`, the Potency entry was “inactive”. With `COc1ccc(C(=O)NC(=S)NNC(=O)c2c(-c3ccccc3)noc2C)cc1`, the Potency is 5.62 µM (active).

For `Cc1cccn2c(=O)c(/C=C(\C#N)C(N)=O)c(N3CCCCCC3)nc12`, the Potency entry is “inactive”. For `Cc1cccnc1CC(C)NC(=O)c1cc(COc2cncc(Cl)c2)on1` (stereo not given), the Potency result was “inactive”. Regarding `CC1CCN(C(=O)c2ccccc2NC(=O)Cc2ccccc2)CC1`, the Potency entry was “inactive”. For `O=c1[nH]c(=S)[nH]c2[nH]c(=S)[nH]c12`, the Potency result is “inactive”. With `Cc1ccc(OS(=O)Nc2cccc3nccnc23)cc1` (stereo not given), the Potency was 3.16 µM (active). In the case of `O=S(=O)(NCc1ccco1)c1cnc(Cl)c(Cl)c1`, the Potency result is “inactive”. On the same count and under the same terms, the result for `Cc1cccc(C)c1OCCN1CCOCC1` reads “inactive”; that for `CC(=O)c1ccc(N2CCN(C(=O)CCNC(=O)Cn3ccc4ccccc4c3=O)CC2)cc1`, “inactive”. As to `CC1CN(C(=S)Nc2ccccc2F)CC(C)O1` (stereo not given), the Potency entry was “inactive”.

For the molecule `COc1ccc(NC(=O)C/C(C)=N/NC(=O)c2cnccn2)cc1Cl`, the Potency entry is “inactive”.

As for `O=C(CN(CC1CCCO1)C(=O)CNS(=O)(=O)c1ccc(Cl)cc1)NCc1ccccc1` (stereo not given), the Potency entry is “inactive”. Regarding `O=C(CSc1nc(-c2ccccc2)cs1)Nc1cccc([N+](=O)[O-])c1`, the Potency result is “inactive”. On to `COc1cc(OC)nc(S(C)(=O)=O)n1`, for which the Potency entry is “inactive”.

For `O=C(Cc1ccccc1F)NC1CCSc2ccccc21` (stereo not given), the Potency entry is “inactive”. Take `Cc1ccc(Nc2ncnc3c2cnn3C)c(C)c1`: the Potency result is “inactive”.

With `O=C(Nc1cccc(S(=O)(=O)N2CCCCC2)c1)c1ccc2c(c1)OCO2`, the Potency entry was “inactive”. In the case of `CN(C)/N=C/c1cn(-c2ccccc2)nc1-c1cccnc1`, the Potency entry was “inactive”. On the same count and under the same terms, the figure for `Cc1cc(/C=N/NC(=O)CC2(C)OCCO2)c(C)n1-c1ccc(Cl)c(Cl)c1` is 12.6 µM (active); for `COc1ccc(NC(=O)CCCNC(=O)Cn2cnc3sc4c(c3c2=O)CCCC4)cc1OC` it is “inactive”. Consider `CCCn1c(C(Cc2ccccc2)NC(=O)COC)nc2ccccc21` (stereo not given), for which the Potency result is “inactive”. For `O=C(Cc1c(Cl)cccc1Cl)NC1CC1`, the Potency result is “inactive”. Regarding `O=C(Nc1ccccc1C(=O)NCC1CCCO1)c1ccccc1F` (stereo not given), the Potency result was “inactive”. In the case of `COc1ccc(CNc2ncnc3ccccc23)cc1`, the Potency was 7.08 µM (active). Same read-out and setting: the figure for `Cc1cc(Br)ccc1NC(=S)NC1CCCC1` is 5.62 µM (active); for `O=C(OCC(=O)N1CCN(C(=O)c2ccco2)CC1)c1cccc(O)c1` it is “inactive”.

In the case of `CC(C)c1ccc(/C=C/C(=O)NNC(=O)c2cccnc2)cc1`, the Potency entry is “inactive”. With `Cc1ccccc1CNC(=O)CCC(=O)N1Cc2ccccc2Oc2ncccc21`, the Potency result is “inactive”. `COc1ccc(S(=O)(=O)N(CC(=O)N/N=C/c2ccccc2C(=O)O)c2ccccc2OC)cc1`: the Potency entry is “inactive”. Turning to `Cc1ccsc1/C=N/Nc1ccc(Cl)nn1`, the Potency result is “inactive”. Regarding `CC1CCCCN1C(=S)NCc1ccccc1` (stereo not given), the Potency result is “inactive”. Turning to `COc1ccc(NC(=O)NNC(=O)COc2cc(C)c(Cl)c(C)c2)c(OC)c1`, the Potency entry is “inactive”. On to `Cc1ccc(/C=N\n2c(-c3ccccc3)n[nH]c2=S)s1`, for which the Potency is 8.91 µM (active).

With `Fc1ccc2[nH]c3c(N4CCN(Cc5ccc6c(c5)OCO6)CC4)ncnc3c2c1`, the Potency is 7.08 µM (active). As for `COc1ccccc1N1CC(C(=O)Nc2nnc(SCC(=O)NCC3CCCO3)s2)CC1=O` (stereo not given), the Potency result is “inactive”. Turning to `COc1ccc2c(CC(=O)N3CCc4cc(OC)c(OC)cc4C3)coc2c1`, the Potency entry is “inactive”. As for `Cn1cccc1/C=N/NC(=O)c1ccc(OC(F)(F)C(F)F)cc1`, the Potency was 5.62 µM (active). For the molecule `Cc1n[nH]c(=O)nc1N/N=C/c1cccs1`, the Potency is 11.2 µM (active). On to `COc1ccc(N2CCN(S(=O)(=O)CCNC(=O)C34CC5CC(CC(C5)C3)C4)CC2)cc1`, for which the Potency entry was “inactive”. With `O=C(CN1C(=O)S/C(=C\c2ccccc2Cl)C1=O)NC1C=CS(=O)(=O)C1` (stereo not given), the Potency result is “inactive”. Same read-out and setting: the figure for `C/C(=N\NC(=S)Nc1ccc(C)cc1)c1cc2ccccc2o1` is 0.794 µM (active). In the case of `CC(NC(=O)CCCC1CCCCC1)c1ccc(S(N)(=O)=O)cc1` (stereo not given), the Potency entry was “inactive”. Take `Cc1cccc(NC(=O)c2cccc(C(=O)Nc3cccc(C)c3C)n2)c1C`: the Potency result was “inactive”. As for `COc1ccc(C(=O)NNC(=S)NC(=O)c2ccccc2[N+](=O)[O-])cc1`, the Potency result is “inactive”.
